FLuc counter: counter-screen for miR-21 project: firefly luciferase inhibitors or activators; hit rate 6.9% among 360,000; AID 588342; P08659; purified FLuc, Km substrates, luminescence inhibition; Potency, µM (doses to about 57.5 µM), for inactives: at the top dose activity change, negative = inhibition, usual class: inhibitors;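 also: plate controls were vehicle for no effect and reference inhibitor for full effect; nearly all actives have a fitted effect of over 55% in size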
Target sequence (P08659 whole entry, looked up): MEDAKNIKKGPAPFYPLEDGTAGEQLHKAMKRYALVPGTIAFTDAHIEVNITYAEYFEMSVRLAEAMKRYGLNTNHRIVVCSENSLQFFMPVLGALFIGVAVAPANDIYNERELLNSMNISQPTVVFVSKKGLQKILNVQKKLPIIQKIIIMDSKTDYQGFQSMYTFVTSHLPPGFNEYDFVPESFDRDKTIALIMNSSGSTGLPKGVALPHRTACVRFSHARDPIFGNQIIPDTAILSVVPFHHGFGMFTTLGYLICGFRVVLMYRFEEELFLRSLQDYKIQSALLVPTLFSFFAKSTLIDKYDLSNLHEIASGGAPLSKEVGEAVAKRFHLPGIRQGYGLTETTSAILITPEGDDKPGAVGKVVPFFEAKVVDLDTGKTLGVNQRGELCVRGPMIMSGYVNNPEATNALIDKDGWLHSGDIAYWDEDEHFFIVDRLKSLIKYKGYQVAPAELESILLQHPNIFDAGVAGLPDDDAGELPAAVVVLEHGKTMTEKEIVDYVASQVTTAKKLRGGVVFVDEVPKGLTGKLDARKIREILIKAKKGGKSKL
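Purified P. pyralis luciferase (10nM final) with 10uM D-luciferin and 10uM ATP (Km levels) in 50mM Tris acetate pH 7.5, 10mM Mg acetate, 0.01% Tween-20, 0.05% BSA; qHTS 6-point titration, ~60 µM downward; luminescence read.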
ELG1 genotoxic: genotoxicity induction in ELG1-luciferase HEK293T cells. HEK293T ELG1-luciferase reporter, luminescence, 16 h. Potency, µM (top dose mostly 46 µM), for inactives: top-dose activity change, positive = activation, actives largely listed as activators. hit rate 1.3% among 330,000. AID 504466; also: % of control where 0% means no effect; nearly all actives have a fitted effect of over 60% in size
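Genotoxicity was scored as increased ELG1-luciferase reporter signal, measured by ONE-Glo luminescence (30 min, room temperature). Compound or vehicle exposure of the HEK293T reporter cells lasted 16 hr at 37°C.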
Luc counter: blocks Kinase-Glo luciferase, a counter-screen artifact; Q27757; Kinase-Glo luciferase, ATP luminescence, 8 min; Potency, µM (series often up to 38.3 µM), for inactives: at the top dose activity change, negative = inhibition, actives largely listed as inhibitors; hit rate 0.28% among 200,000; AID 1379; also: % is scaled to controls: 0 for no effect and ±100 for the full control effect; nearly all actives have a fitted effect of over 60% in size
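Compound is pinned into ATP-containing buffer (10 uM ATP, imidazole pH 7.2, 7 mM MgCl2). Kinase-Glo luciferase reagent is then added. Light output is recorded following an 8-min room-temperature incubation.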
NPC1 prom act: activates the NPC1 promoter | Huh7 NPC1 promoter luciferase reporter, 24 h | Potency, µM (highest dose often 9.22 µM), for inactives: top-dose activation, most hits filed as activators | hit rate 2.4% among 320,000; also: % of control where 0% means no effect; nearly all actives have a fitted effect of over 60% in size
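Luminescence from an NPC1 promoter-driven luciferase reporter in stably transfected Huh7 cells was measured after 24 h compound treatment at 37 °C, followed by 10 min ambient incubation with luciferase detection reagent.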
Rab9 promoter act: activates the Rab9 promoter; hit rate 2.8% among 320,000; Potency, µM (top dose mostly 9.22 µM), for inactives: at the highest dose activation, negative = inhibition, actives largely listed as activators; Huh7 Rab9 promoter-luciferase reporter, luminescence, 24 h; AID 485297; also: % of control where 0% means no effect; nearly all actives have a fitted effect of over 60% in size
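Using Huh7 cells stably transfected with Rab9 promoter–luciferase, compounds were incubated 24 h at 37 °C, 5% CO2; luciferase luminescence was read 10 min after reagent addition.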
SMN2 splice enh: enhancers of SMN2 splice variant expression. Potency, µM (series often up to 46.1 µM), for inactives: top-dose activity change, positive = activation, hits mostly activators. AID 1458. HEK293 SMN2-luciferase splicing reporter, luminescence, 30-36 h. hit rate 2.8% among 210,000; also: % of control where 0% means no effect; nearly all actives have a fitted effect of over 55% in size
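qHTS luciferase splicing reporter: luminescence rises when SMN2 exon 7 is included in transfected HEK293 cells. Compound exposure lasted 30-36 h at 37C, with 4.5 mM final sodium butyrate as control, followed by a ONE-Glo read.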
* marks the source's active call; other numbers are inactive results; u = inconclusive; x = no result shown; [ ] = dose if it differs, or a comment. Compounds with a hit are over-represented: about 7.5% of the library has one in this group of screens. Calls follow the shape of the dose curve; as a rule, active = well fitted curve in the direction sought with a large enough effect; inconclusive = small, poorly fitted or top-dose-only effect, or another doubt; inactive = no such curve, though single readings can be large; an effect the other way counts as inactive or inconclusive. Potency is read from the fitted curve at half-maximal effect.

SMILES	FLuc counter	ELG1 genotoxic	Luc counter	NPC1 prom act	Rab9 promoter act	SMN2 splice enh
COc1cc(SC)ccc1C(=O)NCCOc1c(C)cc(C)cc1C	3%	-3%	x	1%	-15%	x
Cc1ccc(N=Cc2c(C)[nH]n(-c3nc4ccccc4[nH]3)c2=O)cc1	6.7µM*	2%	5µM*	u	u	-8%
O=C(NCc1ccccc1)c1ccccc1NC(=O)C1CCCCC1	-3%	-5%	x	-1%	1%	x
Cn1c(=N)n(CC(=O)O)c2ccccc21	0%	0%	-2%	-3%	-2%	18%
CC(=O)Cn1cnc2sc(-c3ccccc3)cc2c1=O	9.5µM*	13µM*	-4%	3.2µM*	4.5µM*	20µM*
O=C(O)c1ccc(NC2=Nc3cccc4cccc2c34)cc1	u	11%	x	1.6µM*	1.6µM*	x
N/C(=N\OC(=O)c1ccc(F)cc1)c1ccc(Br)cc1	2.7µM*	u	-3%	u	u	19%
CCCC1O[C@@H]2C[C@H]3[C@@H]4CCC5=CC(=O)C=C[C@]5(C)C4[C@@H](O)C[C@]3(C)[C@]2(C(=O)CO)O1 (stereo partly drawn)	x	x	-3%	x	x	-7%
COc1ccc(/C=C/C(=O)O/N=C(\N)c2ccccc2)cc1OC	17µM*	u	0%	u	u	u
Cc1cccc(C(=O)O)c1C[C@H]1NCC[C@H]2c3ccccc3N[C@@H]12	x	x	-5%[7.66 µM]	x	x	-2%[9.22 µM]
O=C(NC1CCCCC1)c1cc(S(=O)(=O)N2CCCC2)ccc1Cl	1%	-8%	x	-6%	-7%	x
O=C(Nc1ccccc1C(F)(F)F)c1cc2ccccn2n1	1.9µM*	x	x	x	x	x
Cc1ccc(/C=C(\C#N)C(=O)Nc2ccc(Br)cc2)o1	3%	x	x	x	x	3.2µM*
O=S(=O)(NCc1ccc(Cl)cc1)c1ccc2[nH]c3c(c2c1)CCCC3	-15%	x	x	x	x	x
O=C(O)CC1(CC(=O)Nc2ccc3c(c2)C(=O)OC3)CCCCC1	-1%	0%	x	1%	0%	x
COc1ccc(NC(=O)c2ccc(C)cc2)c(OC)c1	5.4µM*	u	-2%	u	u	18µM*
CCc1ccc(-n2c(SCc3ccccc3C)nc3[nH]ncc3c2=O)cc1	-7%	x	x	x	x	x
O=C1c2ccccc2-c2nc3ccccc3nc21	15µM*	4.5µM*	-15%	2.8µM*	2.2µM*	13µM*
O=C(c1cccs1)c1coc2ccc(O)cc12	u	u	-17%	-1%	16%	-7%
COCCNC(=O)c1cc(S(=O)(=O)N2CCOCC2)ccc1SCc1cccc(OC)c1OC	1%	1%	x	-4%	-3%	x
CCc1nc2sc3c(c2c(=O)o1)CCCC3	u	u	-3%	0%	1%	13%
COc1ccc(NC(C)=O)cc1NC(=O)C1(c2cccs2)CCOCC1	1%	x	x	x	x	x
C#CCN1C(=O)S/C(=C\c2ccc(-c3ccc(C(=O)O)cc3C)o2)C1=O	7.6µM*	u	x	1.1µM*	2.5µM*	x
Cc1ccc(S(=O)(=O)Nc2cccc(-c3ccc(N4CCCCCC4)nn3)c2)c(C)c1	11µM*	u	x	u	u	x
O=C(Cn1c(/C=C/c2ccccc2)nc2ccccc21)Nc1ccc(F)cc1	4.8µM*	u	-8%	21%	u	u
COc1ccc(/C=C2\SC(=S)N(CC(=O)Nc3nnc(C)s3)C2=O)cc1	-19%	-3%	-3%	-1%	-2%	-9%
COc1ccc(/C=N/Nc2ccc(C(=O)O)cc2)cc1Br	0.67µM*	u	u	u	u	-80%

Screens: PubChem, National Center for Advancing Translational Sciences (NCATS)
